Values joined by “and” are separate entries in the source; they are usually repeats but may differ in a detail not shown here. Equal values may be shown once. Hit rate of the full screen: of about 310,000 compounds, about 11,000 (3.5%) were called active. About 4% were inconclusive and are not listed. Calls come from the whole dose curve; as a rule, active = well fitted inhibition curve with a large enough effect; inconclusive = small, poorly fitted or top-dose-only effect, or another doubt; inactive = no such curve, though single readings can be large or run the other way. The entries come from a sample that favours actives as a whole.
The compounds below were run against 4'-phosphopantetheinyl transferase ffp (Bacillus subtilis) (UniProt Q9F4F7) (assay: qHTS Assay for Inhibitors of Bacillus subtilis Sfp phosphopantetheinyl transferase (PPTase)). Conditions: Biochemical Sfp PPTase activity.
Outline: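 Compounds were incubated with enzyme (final 15 nM) for 15 min at room temperature before substrate addition started the reaction. Fluorescence at 525 nm excitation, 598 nm emission was recorded immediately and after 30 minutes.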
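Note: the enzyme is Sfp with the accession as filed and its product quenches rhodamine fluorescence.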
Potency is the fitted concentration of half-maximal effect.
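Throughout, for largest response in the series, negative = inhibition: 0% = enzyme reaction without inhibitor and -100% = no enzyme wells.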

SMILES | largest response in the series, negative = inhibition | Potency
Cc1ccc(CNC(=O)C2(C(F)(F)F)C/C(=C\Cc3ccccc3)CCCO2)o1 (stereo not given) | – | 35.5 µM (active) and 50.1 µM (active)
COc1cccc(N(CC(=O)NC2CCCC2)C(=O)CCCC(=O)Nc2ccccn2)c1 | 7.32% (inactive) | –
CC(C(=O)NC1CCCCC1)N1C(=O)c2cccc3cccc1c23 (stereo not given) | 4.03% (inactive) | –
COc1ccc(C(=O)/C=C/c2cccnc2)c(OC)c1 | 9.73% (inactive) | –
COC(=O)c1cc(OCC(=O)NC2CCCc3ccccc32)cc(C(=O)OC)c1 (stereo not given) | -18.9% (inactive) | –
Nc1nc(Nc2ccccc2)nc(NCCO)c1[N+](=O)[O-] | 13.5% (inactive) | –
CN(C)c1cc(N)c2ccccc2n1 (tested in a mixture with another compound) | – | 56.2 µM (active)
N#Cc1ccccc1-n1c(N)c(C(=O)N2CCCC2)sc1=S | – | 25.1 µM (active)
Cc1cccc(NC(=O)C2CCCN(C(=O)NCc3ccccc3)C2)c1C (stereo not given) | 5.34% (inactive) | –
CCOc1ccccc1NS(=O)(=O)c1c[nH]c(C(=O)OC)c1 | 4.59% (inactive) | –
O=C(CCN1c2ccccc2Sc2ccccc21)Nc1ccccc1 | -1.89% (inactive) | –
O=[N+]([O-])/C=C/c1ccc2c(ccn2Cc2ccccc2)c1 | – | 25.1 µM (active)
NS(=O)(=O)c1ccc(CNC(=O)c2cccc(Oc3ccccc3)c2)cc1 | 5.75% (inactive) | –
COc1ccc(NS(=O)(=O)c2cc3c(cc2C)N(C(C)=O)CCO3)cc1 | 15.7% (inactive) | –
O=C(N/N=C/c1ccc(O)c2ccccc12)c1cccnc1 | 7.11% (inactive) | –
Cc1cc(=O)[nH]c(S)c1C#N | – | 2.24 µM (active)
CCC1Sc2ccc(S(=O)(=O)CCC(=O)NCc3cccs3)cc2NC1=O (stereo not given) | 20.6% (inactive) | –
CC(=O)Nc1cccc(-c2csc(Nc3cccc(C)n3)n2)c1 | – | 79.4 µM (active)
CC1CC(C)CN(CCCNC(=O)c2csc3c2CCCCC3)C1 (stereo not given) | 5.49% (inactive) | –
Cc1ccc(S(=O)(=O)NCC2CCC(C(=O)N3CCOCC3)CC2)cc1 (stereo not given) | 10% (inactive) | –

SMILES | largest response in the series, negative = inhibition | Potency
O=C(/C=C/c1ccc(Cl)cc1Cl)NCc1ccco1 | -1.31% (inactive) | –
Cc1ccc(CNC(=O)[C@@H](NC(=O)Cc2ccccc2)C(C)C)cc1 | 19.7% (inactive) | –
Cc1cccc(-n2c(N)c(C(=O)N3CCN(C)CC3)sc2=S)c1 | – | 3.55 µM (active)
O=C(Nc1ccccc1Cl)Nn1cnnc1 | 10.7% (inactive) | –
CCOc1ccc(C(=O)Nc2c3c(nn2-c2ccccc2)CS(=O)(=O)C3)cc1 | 11.5% (inactive) | –
N#Cc1c(N)sc2c1CCN(C(=O)OCc1ccccc1)C2 | – | 20 µM (active)
Cc1ccc2c(N)c(C(=O)c3ccccc3)sc2n1 | -25.4% (inactive) | –
N#Cc1ccccc1CN1C(=O)S/C(=C/c2cccn2-c2cccc(C(=O)O)c2)C1=O | -18.1% (inactive) | –
CCn1c(CNC(=O)c2cc(OC)c(OC)c(OC)c2)cc2cc(C)ccc21 | -13.9% (inactive) | –
COc1cc(OC)cc(C(=O)NCCCn2ccnc2)c1 | 5.91% (inactive) | –
CN(C(=O)c1cccc([N+](=O)[O-])c1)c1ccccc1C(=O)NCc1ccccc1 | 15.3% (inactive) | –
O=C(COC(=O)CCC(=O)c1cccs1)NCc1ccco1 | – | 35.5 µM (active)
Cc1ccc(-c2nc3ccccc3[nH]c2=O)cc1 | 9.46% (inactive) | –
CCOc1ccccc1NC(=O)Cn1nnc(C(=O)NCc2cccs2)c1N | – | 50.1 µM (active)
S=c1[nH]nc(-c2ccco2)n1/N=C/c1ccc(Br)s1 | -25.9% (inactive) | –
COc1cc(CNC2CCCC2)c(Br)cc1OCc1ccccc1 | 9.9% (inactive) | –
O=[N+]([O-])c1ccccc1NCc1ccc(Cl)cc1 | -18.2% (inactive) | –
CCc1cccc(C)c1N1C(=O)CN(Cc2ccccc2)C1=S | 13.8% (inactive) | –
COc1ccc2c3c1OC1CC(O)C=C[C@@]31CCN(C)C2 (stereo not given in full) | 17% (inactive) | –
O=Cc1cn(-c2ccccc2)nc1-c1ccccn1 | 19.4% (inactive) | –

SMILES | largest response in the series, negative = inhibition | Potency
COc1cc2c(cc1OC)CC(=O)N(CCCN(C)C[C@H]1Cc3cc(OC)c(OC)cc31)CC2 | 9.18% (inactive) | –
N#C/C(=C\c1ccc(O)c(O)c1)C(=O)NCc1ccccc1 | -22.3% (inactive) and -19.4% (inactive) | –
CSC(=S)N/N=C/c1c[nH]c2ccccc12 | 7.95% (inactive) | –
COc1ccc(-n2c(-c3ccc(OC)c(OC)c3)n[nH]c2=S)cc1 | -14.3% (inactive) | –
COc1ccc(OC)c(C(c2nnnn2C(C)(C)C)N2CCc3ccccc3C2)c1 (stereo not given) | 6.02% (inactive) | –
Cc1ccc(S(=O)(=O)Nc2nc3ccccc3nc2N2CCc3ccccc3C2)cc1 | 9.29% (inactive) | –
CCN(CC)S(=O)(=O)c1cc([N+](=O)[O-])ccc1NNC(=O)Nc1ccccc1 | – | 56.2 µM (active)
COc1cc2c(cc1OC)[C@@H](Cc1cc(OC)c(OC)c(OC)c1)[N+](C)(CCCOC(=O)CC/C=C/CCC(=O)OCCC[N+]1(C)CCc3cc(OC)c(OC)cc3[C@H]1Cc1cc(OC)c(OC)c(OC)c1)CC2 (stereo not given in full) | -3.12% (inactive) | –
COCCn1c(SCC(=O)N2CCCCCC2)nc2c(c1=O)SCC2 | 4.45% (inactive) | –
COc1ccc(N2C(=O)C3CCCN3C2c2cccs2)cc1 (stereo not given) | -3.66% (inactive) | –
CNC(=O)[C@]1(C(F)(F)F)C[C@H](CCc2ccccc2)CCCO1 | -10.7% (inactive) | –
CCOc1ccc(-c2nnn(CC(=O)N3CCN(c4ccc(OC)cc4)CC3)n2)cc1OCC | 20.4% (inactive) | –
CC(=O)Nc1ccc(N2C(=O)CC(Sc3nccc(C)n3)C2=O)cc1 (stereo not given) | 11.7% (inactive) | –
Oc1ccc(-c2[nH]ncc2-c2nc3ccccc3s2)c(O)c1 | 2.93% (inactive) | –
Cc1ccccc1NC(=O)CCOc1ccccc1 | 2% (inactive) | –
Cc1cccc(C)c1NC(=O)CSc1nc2c([nH]1)c(=O)n(C)c(=O)n2C | -3.14% (inactive) | –
CC1(C)OC2CO[C@]3(COS(N)(=O)=O)OC(C)(C)OC3C2O1 (stereo not given in full) | 20.4% (inactive) | –
CCc1nc(Nc2ccc(NC(C)=O)cc2)c2oc3ccccc3c2n1 | 3.27% (inactive) | –
C/C=C\C=C\C(=O)N1CC2(CC(c3cccc(NC(=O)/C(C)=C\C)c3)=NO2)C[C@H]1C(N)=O (stereo not given in full) | – | 15.8 µM (active)
Cc1c(C)c(C)c2[nH]c(=S)[nH]c2c1C | 7.86% (inactive) | –
